# Test results as given in PubChem BioAssay (NCI).
# The panel holds about 83,000 compounds, 20% with a hit somewhere; the sample as a whole holds those more often.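 96-well plates, one dose, 48 hours. Percent growth reported; active if below 10.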 Values without a mark were called inactive. Activity calls are given as the source filed them.
# Assays:
# Assay in all cases: NCI-60 one-dose screen, 48 h (100 = growth as untreated, 0 = no growth, -100 = all killed)
# Conditions in all cases: 10 µM
# [1] = system: HCT-15 colon
# [2] = system: HT29 colon
# [3] = system: SNB-75 CNS
# [4] = system: SNB-19 CNS
# [5] = system: U251 CNS
# [6] = system: PC-3 prostate
# [7] = system: UACC-62 melanoma
# [8] = system: LOX IMVI melanoma
# [9] = system: SK-MEL-28 melanoma
# [10] = system: SK-MEL-2 melanoma
# [11] = system: EKVX NSCLC
# [12] = system: UO-31 renal
# [13] = system: TK-10 renal
# [14] = system: ACHN renal
# [15] = system: CAKI-1 renal
# [16] = system: A498 renal
# [17] = system: CCRF-CEM leukemia
# [18] = system: MOLT-4 leukemia
# [19] = system: SN12C renal
# [20] = system: SK-MEL-5 melanoma
Compound,growth [1],growth [2],growth [3],growth [4],growth [5],growth [6],growth [7],growth [8],growth [9],growth [10],growth [11] [%],growth [12],growth [13],growth [14],growth [15],growth [16],growth [17],growth [18],growth [19],growth [20] [%]
CCc1c(C(=O)NCc2c(O)ccc3cccc(O)c23)[nH]c(C)c1C(C)=O,14%,58.2%,56.6%,53%,33.4%,27.4%,15.4%,16.2%,37.5%,32.7%,27.6,12.5%,46.8%,11.6%,34.2%,49.3%,16.6%,19.6%,–,–
CCOc1ccc2c(c1)CC[C@@H]1[C@@H]2CC[C@]2(C)[C@@H](O)[C@@H](O)C[C@@H]12,95%,109%,107%,99%,95%,91.2%,94.4%,102%,100%,115%,–,89.3%,105%,126%,89.8%,107%,87.9%,95.2%,93.7%,–
CC[C@@]1(C(N)=O)CC2C=CC1C2 (stereo partly drawn),116%,106%,92.4%,107%,113%,93.1%,107%,105%,112%,105%,102,95.5%,108%,113%,103%,123%,87.9%,88.3%,102%,–
CCCCCCCOc1cccc(/C=C2/C(=O)N=C3SCCCN32)c1,60.8%,63.9%,75.1%,63.4%,51%,70.4%,54.9%,44.9%,82.3%,83%,74.2,61.9%,75.7%,79.2%,84.9%,97.6%,60.4%,50.2%,–,–
COc1ccc2c(=O)cc(C(Cl)(Cl)Cl)oc2c1,5.59% (active),-41.8% (active),-78.3% (active),1.99% (active),-0.183% (active),-37% (active),-73.2% (active),-15.5% (active),-82.7% (active),-75.2% (active),–,-19.3% (active),-20.4% (active),10.6%,-14.5% (active),-68.5% (active),-21.2% (active),-23.9% (active),2.57% (active),–
COc1cc(C2C=C(c3ccc(Cl)c(Cl)c3)N=C3SC(C)=CN32)cc(OC)c1OC (stereo not drawn),64.8%,53.1%,81.7%,79.5%,51.2%,59.2%,85.8%,41.3%,102%,83.4%,–,55.2%,94.7%,90.3%,67.3%,74%,36.7%,46.2%,92.3%,–
COC(=O)c1c(C)nc(Nc2nc3ccccc3s2)nc1-c1ccc(Cl)cc1Cl,92.2%,114%,87.2%,92.3%,111%,91.3%,96.1%,–,109%,120%,–,81.2%,120%,96.7%,99.6%,100%,95%,84.7%,99.8%,105
COc1cc(C2CC(=O)Nc3c2c(C)nn3-c2nc3ccccc3[nH]2)cc(OC)c1O (stereo not drawn),40.3%,57.9%,6.05% (active),44.1%,53.3%,68.1%,67.2%,–,13.2%,-7.45% (active),–,–,37.2%,31.1%,78.9%,22.5%,0.819% (active),-36% (active),81.2%,60.8
CNCCCNCCCN1C(=O)c2ccc3c4c(ccc(c24)C1=O)C(=O)N(CCCNCc1ccccc1OC)C3=O,28%,-23.4% (active),15.9%,36.6%,6.5% (active),1.85% (active),-42.2% (active),-58.3% (active),-48.2% (active),-49.9% (active),–,18.2%,-14% (active),16.6%,24.6%,28.8%,–,-23.8% (active),2.51% (active),–
NC(=O)c1ccc(Br)o1,94.1%,95.7%,95.3%,109%,105%,102%,101%,–,107%,100%,104,93.2%,90.8%,103%,102%,108%,119%,109%,–,–
COc1cc(NS(C)(=O)=O)ccc1Nc1c2ccc(Cl)cc2nc2c(OC)cccc12,-15.4% (active),-37.3% (active),-13.4% (active),32.8%,5.31% (active),31.9%,-8.98% (active),-58.7% (active),52.4%,-45.2% (active),70.4,5.23% (active),-55.3% (active),-46.4% (active),-37% (active),-8.95% (active),2.75% (active),-2.38% (active),-10.7% (active),–
CCn1nc(-c2ccccn2)c2cccnc2c1=S,67.2%,51.9%,95.4%,93.9%,74.5%,38.4%,81.2%,87.5%,89.4%,88.2%,59.9,77.3%,89.9%,89.4%,86.6%,99.2%,31.5%,57.5%,–,–
COc1ccc(-n2nnc3c(sc4ccccc43)c2=O)cc1,102%,43.8%,-9.25% (active),33.7%,18.9%,73%,93.9%,–,82.8%,77.1%,–,1.83% (active),8.22% (active),-22.3% (active),36.6%,-2.38% (active),89.9%,99.5%,61.9%,74.5
CC(=O)Oc1c(C)c(C)c2c(c1C)CCC(C)(CC(=O)OCCCCCCCCCCC[P+](c1ccccc1)(c1ccccc1)c1ccccc1)O2 (stereo not drawn),-69.3% (active),-53.9% (active),-47.8% (active),-78.8% (active),-93.1% (active),-51% (active),-86.1% (active),-92.6% (active),-86.9% (active),-88.7% (active),–,-5.35% (active),-97% (active),-95.4% (active),-76.3% (active),-20.5% (active),3.68% (active),-23.6% (active),-82.3% (active),–
O=c1cc(CSc2nnc(-c3ccccc3)n2-c2ccc(F)cc2)c2ccc3ccccc3c2o1,98.2%,96.4%,92.9%,99.1%,98.8%,79%,83.2%,90.3%,104%,79.7%,95.3,65.6%,104%,99%,88.6%,118%,108%,82.7%,–,–
C[C@@H]1C(=O)N(C[C@H](Cc2ccccc2)NC(=O)OCc2ccccc2)[C@]1(Cc1ccccc1)C(=O)OCc1ccccc1,39.3%,43.7%,52.5%,56.7%,35.2%,10.4%,40.7%,36.5%,66.9%,42.9%,34,16.4%,29.1%,32.2%,32.2%,37.7%,52.6%,-0.259% (active),–,–
COc1ccc(C2C=C(c3ccc(Cl)c(Cl)c3)N=C3SC(C)=CN32)cc1 (stereo not drawn),85.5%,71.1%,89.8%,96.6%,84.2%,90.5%,92.1%,–,104%,94.8%,–,–,92.8%,103%,95.7%,–,82.8%,79.5%,99.6%,93.6
